Assay outcomes (PubChem BioAssay)
TRPV1 ag: HTS Assay for Compounds that Act as Agonists of the Vanilloid Receptor 1 | Transient receptor potential cation channel subfamily V member 1 (Homo sapiens), Q8NER1 | TRPV1-expressing cells, Fluo-8 calcium influx, agonist mode | activation, % at 8.33 µM | hit rate 0.19% among 320,000 | AID 540275, 2011; in the data active means activation above about 80%; inconclusive means between about 30% and that limit; further: 0% is about no effect
Target sequence (Q8NER1 whole entry, looked up): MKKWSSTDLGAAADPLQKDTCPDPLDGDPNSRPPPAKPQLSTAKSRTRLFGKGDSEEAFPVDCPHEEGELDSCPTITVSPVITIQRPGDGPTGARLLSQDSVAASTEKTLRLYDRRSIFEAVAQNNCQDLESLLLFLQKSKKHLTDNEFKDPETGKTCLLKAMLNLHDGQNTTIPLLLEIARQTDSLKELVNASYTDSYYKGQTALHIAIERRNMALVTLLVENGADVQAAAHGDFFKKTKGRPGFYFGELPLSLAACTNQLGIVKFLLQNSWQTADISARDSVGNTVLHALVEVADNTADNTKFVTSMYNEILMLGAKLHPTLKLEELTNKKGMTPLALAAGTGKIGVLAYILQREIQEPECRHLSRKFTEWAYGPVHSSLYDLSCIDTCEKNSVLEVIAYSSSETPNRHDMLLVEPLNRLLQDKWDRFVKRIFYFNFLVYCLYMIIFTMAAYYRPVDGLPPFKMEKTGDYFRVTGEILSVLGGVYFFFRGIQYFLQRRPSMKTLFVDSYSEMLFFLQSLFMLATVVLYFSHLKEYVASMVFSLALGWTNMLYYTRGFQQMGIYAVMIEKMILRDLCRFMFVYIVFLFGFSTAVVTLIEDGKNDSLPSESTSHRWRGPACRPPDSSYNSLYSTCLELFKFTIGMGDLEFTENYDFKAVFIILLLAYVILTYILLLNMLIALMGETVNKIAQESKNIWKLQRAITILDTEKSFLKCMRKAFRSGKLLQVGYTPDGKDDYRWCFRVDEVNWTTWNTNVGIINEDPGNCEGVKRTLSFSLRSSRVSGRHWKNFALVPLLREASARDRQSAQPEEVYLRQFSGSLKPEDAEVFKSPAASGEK
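Fluo-8 calcium influx in TRPV1-expressing cells, kinetic read (ex 480/em 520 nm). Compound added and read 3 min for agonist activity, followed by capsaicin at EC20 final and 2 min further read for enhancement.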
RORg inh: qHTS for inhibitors of ROR gamma transcriptional activity; AID 2551, 2010; Drosophila S2 Gal4-RORgamma UAS-luciferase reporter, 20 h; Potency, µM (highest dose often 53.6 µM), inactives show top-dose activity change, negative = inhibition, most hits filed as inhibitors; hit rate 5.4% among 310,000; Nuclear receptor ROR-gamma (Mus musculus), P51450; further: potency means the concentration at half of the fitted maximal effect; on the % scale 0 is the no-effect control and ±100 the full control effect; nearly all actives have a fitted effect of over 60% in size
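Using a luciferase readout, inhibitors were identified by reduced reporter activity in Drosophila cells coexpressing a copper-inducible Gal4–ROR gamma fusion and UAS-driven Photinus luciferase, incubated 20 hr after 700 uM copper sulfate.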
VP16 counter: VP16 counterscreen qHTS for inhibitors of ROR gamma transcriptional activity; Drosophila S2 Gal4-VP16 UAS-luciferase, luminescence, 20 h; Potency, µM (doses to about 53.6 µM), without a hit: at the highest dose activity, negative = inhibition, actives largely listed as inhibitors; hit rate 3.5% among 310,000; AID 2546, 2010;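 further: Gal4-VP16 expression switched on by copper sulfate through the metallothionein promoter; potency means the concentration at half of the fitted maximal effect; on the % scale 0 is the no-effect control and ±100 the full control effect; nearly all actives have a fitted effect of over 50% in size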
TRPV1 PAM: HTS Assay for Compounds that Act as Potentiators of the Vanilloid Receptor 1 | AID 540277, 2011 | Transient receptor potential cation channel subfamily V member 1 (Homo sapiens), Q8NER1 | hit rate 0.02% among 320,000 | potentiation, % at 8.33 µM | TRPV1-expressing cells, Fluo-8 calcium influx, capsaicin EC20 potentiation; in the data active means potentiation above about 80%; inconclusive means between about 30% and that limit; further: 0% is about no effect
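Cells expressing TRPV1 were dye-loaded with Fluo-8 and read kinetically: 10 s baseline, 3 min after compound (agonist portion), then 2 min after EC20 capsaicin (allosteric enhancer portion). Calcium-bound dye fluorescence at 480/520 nm.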
uPA surface inh: qHTS for Inhibitors of Cell Surface uPA Generation; cell surface uPA generation assay, qHTS; Potency, µM (series often up to 38.3 µM), inactives show top-dose activity change, negative = inhibition, actives largely listed as inhibitors; hit rate 0.31% among 330,000; AID 540303, 2011; active means well fitted inhibition curve with a large enough effect; inconclusive means small, poorly fitted or top-dose-only effect; inactive means no such curve, though single readings can be large or run the other way; tested in mouse RAW 264.7 cells; further: potency means the concentration at half of the fitted maximal effect; on the % scale 0 is the no-effect control and ±100 the full control effect; nearly all actives have a fitted effect of over 55% in size
* = called active by the depositor. Compounds with a hit are over-represented: about 5.8% of the library has one in this group of screens. Unless noted, the call rests on the fitted dose curve; in most records, active means well fitted curve in the direction sought with a large enough effect; inconclusive means small, poorly fitted or top-dose-only effect, or another doubt; inactive means no such curve, though single readings can be large; an effect the other way counts as inactive or inconclusive.

For COc1ccc(CNC(=O)CN(C)S(=O)(=O)c2ccc3c(c2)OCCO3)cc1OC the results were TRPV1 ag 11.2, TRPV1 PAM -23.9 and uPA surface inh 8.3%.
For CC(C)(C)NC(=O)CN(C(=O)CCC(=O)Nc1nccs1)c1ccc(F)cc1 the results were TRPV1 ag 1.5, RORg inh 11.7%, VP16 counter -1.1%, TRPV1 PAM 4.7 and uPA surface inh -49.0%.
Screening COc1ccc(-c2oc(=O)c3cc(OC)c(OC)cc3c2C#C[C@]2(O)CC[C@H]3[C@@H]4CCc5cc(OC)ccc5[C@H]4CC[C@@]32C)cc1 returned uPA surface inh -0.3%.
CCOc1ccccc1NC(=O)c1ccc2ccccc2c1 was read as TRPV1 ag 22.8, RORg inh 26.4%, VP16 counter inconclusive, TRPV1 PAM -11.9 and uPA surface inh -1.5%.
COc1cccc(C(=O)Oc2ccccc2/C=C\C(=O)c2cc3ccccc3o2)c1 was read as TRPV1 ag inconclusive, RORg inh inconclusive, VP16 counter inconclusive, TRPV1 PAM -7.2 and uPA surface inh 8.91µM*.
For C=C1C(=O)OC2C1CC/C(C)=C/CCC1(C)OC21 (stereo not drawn) the results were RORg inh 4.47µM* and VP16 counter 3.98µM*.
CCCCNC(=O)O[C@@H]1C[C@H]2CCC(=O)N3CC[C@@H](C1)[C@@H]23 was read as TRPV1 ag 3.2, RORg inh -12.1%, VP16 counter -6.5%, TRPV1 PAM -3.3 and uPA surface inh 0.4%.
For S=C(NCC1CCCO1)Nc1ccccc1Cl (stereo not drawn) the results were TRPV1 ag -2.0, RORg inh inconclusive, VP16 counter 15.8%, TRPV1 PAM -2.4 and uPA surface inh -6.1%.
For O=C(NC(=S)Nc1cc(C(F)(F)F)ccc1N1CCOCC1)c1sc2ccccc2c1Cl the results were TRPV1 ag -1.8, RORg inh 2.24µM*, VP16 counter 3.98µM*, TRPV1 PAM 10.3 and uPA surface inh 11.6%.
CCn1cc(C(=O)C(F)(F)F)c2ccccc21 was read as TRPV1 ag -1.6, RORg inh 5.1%, VP16 counter -12.0%, TRPV1 PAM 8.8 and uPA surface inh -2.7%.
Screening COc1ccc(/C=C/C(=O)NC(=S)NN2CCCCC2c2cccnc2)cc1OC (stereo not drawn) returned TRPV1 ag -1.0, RORg inh 12.6µM*, VP16 counter 15.8µM*, TRPV1 PAM 0.1 and uPA surface inh -1.9%.
Screening COc1ccccc1CNC(=S)Nc1ccc(F)cc1 returned TRPV1 ag 19.4, RORg inh 7.94µM*, VP16 counter 6.31µM*, TRPV1 PAM -16.3 and uPA surface inh 0.1%.
`COc1ccc(NC(=S)NCCc2c[nH]c3ccccc23)c(OC)c1` gave TRPV1 ag 9.4, RORg inh 7.94µM*, VP16 counter inconclusive, TRPV1 PAM -5.9 and uPA surface inh 8.4%.
`CN1CCC(N(C)C(=S)Nc2ccc(SC(F)F)cc2)CC1` gave TRPV1 ag 1.0, RORg inh -6.0%, VP16 counter 0.9%, TRPV1 PAM -6.7 and uPA surface inh 1.0%.
Cc1csc(C(=O)NN)c1N(C)C was read as TRPV1 ag inconclusive, RORg inh 0.562µM*, VP16 counter inconclusive, TRPV1 PAM -22.7 and uPA surface inh 5.7%.
`CCOc1ccc(OCCn2c(=S)[nH]c3c(N)ncnc32)cc1` gave TRPV1 ag 4.2, RORg inh 2.51µM*, VP16 counter 4.2%, TRPV1 PAM 9.8 and uPA surface inh -0.7%.
Screening COCCNc1c2c(nc3c(-c4ccccc4)c(C)nn13)CCCC2 returned TRPV1 ag 26.9, RORg inh inconclusive, VP16 counter -2.4% and TRPV1 PAM -10.2.
For c1ccc(-c2ccc(-c3nccc4ccccc34)[nH]2)cc1 the results were TRPV1 ag 15.8, RORg inh 5.01µM*, VP16 counter 10µM* and TRPV1 PAM 4.3.
Cc1ccccc1NC(=S)NCCc1ccc(S(N)(=O)=O)cc1 was read as TRPV1 ag 3.9, RORg inh 1.7%, VP16 counter -2.5%, TRPV1 PAM -3.9 and uPA surface inh 5.2%.
Screening COCCn1c(C(=O)N2CCCC2)cc2c1C[C@H]1CN(C(=O)c3ccccc3)[C@@](Cc3ccc(OC)cc3)(C(=O)OC)[C@@H]21 returned RORg inh 6.9% and VP16 counter 1.3%.
Screening Cc1ccsc1/C=N/NC(=O)c1ccncc1 returned TRPV1 ag 9.6, RORg inh 3.55µM*, VP16 counter 7.08µM*, TRPV1 PAM 11.7 and uPA surface inh 7.3%.
Screening CN(c1ccccc1)S(=O)(=O)c1ccc(NC(=S)NC(=O)C2CC2)cc1 returned TRPV1 ag 4.6, RORg inh 11.2µM*, VP16 counter inconclusive, TRPV1 PAM -9.0 and uPA surface inh -2.6%.
Nc1c(Cl)cc(C2=NCCn3c2c2ccc([N+](=O)[O-])cc2[n+]3[O-])cc1Cl was read as TRPV1 ag -8.6, TRPV1 PAM -0.3 and uPA surface inh 3.98µM*.
For Oc1ccc(-c2[nH]ncc2-c2ccc(Cl)cc2)c(O)c1 the results were TRPV1 ag -2.5, RORg inh -26.0%, VP16 counter -13.2%, TRPV1 PAM -7.5 and uPA surface inh 3.6%.
For COc1ccc(-c2cc(C(=O)OCC(=O)c3c(N)n(C)c(=O)n(C)c3=O)c3ccccc3n2)cc1 the results were TRPV1 ag 5.1, RORg inh 16.2%, VP16 counter -5.1%, TRPV1 PAM 7.5 and uPA surface inh -0.7%.
Screening Fc1ccccc1/C=N/NC(=S)Nc1ccc(Cl)cc1Cl returned TRPV1 ag -0.4, RORg inh 0.631µM*, VP16 counter 1.26µM*, TRPV1 PAM -12.9 and uPA surface inh -7.5%.
Screening O=C(N/N=C/c1c(O)ccc2ccccc12)c1cccc(C(F)(F)F)c1 returned TRPV1 ag inconclusive, RORg inh 3.16µM*, VP16 counter 5.01µM*, TRPV1 PAM -19.5 and uPA surface inh -10.3%.
`O=c1c2c([nH]c3ccc(Br)cc13)CCCC2` gave TRPV1 ag 8.1, RORg inh -3.4%, VP16 counter inconclusive, TRPV1 PAM -6.5 and uPA surface inh 8.8%.
COc1ccccc1CNS(=O)(=O)c1ccc2[nH]c3c(c2c1)CCCCC3 was read as TRPV1 ag 11.3 and TRPV1 PAM 9.5.
CCOc1ccc(Br)cc1S(=O)(=O)NCC(c1ccc(OC)cc1)N1CCOCC1 (stereo not drawn) was read as uPA surface inh -19.7%.
COC(=O)c1ccccc1NC(=O)c1nc(S(=O)(=O)Cc2ccccc2)ncc1Cl was read as TRPV1 ag -2.0, RORg inh inconclusive, VP16 counter 3.16µM*, TRPV1 PAM -15.1 and uPA surface inh -0.2%.
